Test results published in article PMC4336329 (PLoS ONE, 2015).
Hit rate of the full screen: of about 310,000 compounds, about 14,000 (4.5%) showed an effect of 50% or more. The effect is printed as a negative number. The entries come from a sample that favours strong results as a whole.

Each compound was assayed against human ether-à-go-go-related gene (hERG) potassium channel (human, UniProt Q12809) (assay: primary screen, population patch clamp on CHO cells stably expressing hERG; higher = less effect of the substance).
human ether-à-go-go-related gene (hERG) potassium channel, sequence (Q12809 whole entry, looked up): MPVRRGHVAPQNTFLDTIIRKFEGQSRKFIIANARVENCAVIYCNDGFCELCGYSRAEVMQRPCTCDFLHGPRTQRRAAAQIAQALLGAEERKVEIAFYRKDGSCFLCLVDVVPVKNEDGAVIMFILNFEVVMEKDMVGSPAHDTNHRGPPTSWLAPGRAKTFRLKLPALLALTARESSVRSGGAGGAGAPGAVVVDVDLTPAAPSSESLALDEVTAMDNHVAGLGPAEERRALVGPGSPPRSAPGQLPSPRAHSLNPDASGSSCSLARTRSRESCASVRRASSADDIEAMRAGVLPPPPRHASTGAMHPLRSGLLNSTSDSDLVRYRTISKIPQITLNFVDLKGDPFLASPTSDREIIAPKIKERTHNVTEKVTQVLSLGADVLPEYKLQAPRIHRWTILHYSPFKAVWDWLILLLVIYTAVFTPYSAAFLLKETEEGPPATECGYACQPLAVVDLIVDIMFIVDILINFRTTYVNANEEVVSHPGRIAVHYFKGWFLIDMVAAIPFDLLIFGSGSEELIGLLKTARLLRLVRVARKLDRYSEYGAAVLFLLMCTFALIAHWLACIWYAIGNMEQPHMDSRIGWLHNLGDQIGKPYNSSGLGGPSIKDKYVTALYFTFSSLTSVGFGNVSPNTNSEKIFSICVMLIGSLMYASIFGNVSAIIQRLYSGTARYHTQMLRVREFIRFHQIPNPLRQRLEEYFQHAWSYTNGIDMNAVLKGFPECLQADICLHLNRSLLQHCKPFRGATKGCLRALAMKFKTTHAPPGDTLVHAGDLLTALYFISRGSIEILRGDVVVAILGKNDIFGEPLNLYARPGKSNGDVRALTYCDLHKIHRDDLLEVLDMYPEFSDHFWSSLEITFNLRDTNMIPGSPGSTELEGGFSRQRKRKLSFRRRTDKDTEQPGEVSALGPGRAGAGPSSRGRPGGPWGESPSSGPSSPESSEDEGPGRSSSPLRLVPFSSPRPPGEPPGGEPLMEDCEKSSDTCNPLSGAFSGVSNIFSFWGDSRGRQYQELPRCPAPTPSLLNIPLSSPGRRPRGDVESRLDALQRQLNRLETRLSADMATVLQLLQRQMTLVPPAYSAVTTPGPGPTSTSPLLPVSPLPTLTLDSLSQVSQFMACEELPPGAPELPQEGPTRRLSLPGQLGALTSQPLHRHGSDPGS
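Also: peak tail current of the secondary pulse compared with the same well before compound.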

SMILES	hERG current change (%, negative = inhibition) at 10uM [%]
COc1ccc(C(=O)NC(=S)SCC(=O)O)cc1	21.8
COc1ccccc1N1CCN(C(=O)c2ccc([N+](=O)[O-])s2)CC1	-54.5
Cc1ccc(S(=O)(=O)N(C)C)cc1NC(=O)C(C)N(C)CCOc1ccc(Cl)cc1 (stereo not drawn)	-26.7
COc1ccc(NC(=O)c2cn(CCC#N)nc2-c2ccccc2)cc1	-7.59
Cl.Fc1ccc(C(OCCN2CCCC2)c2ccc(F)cc2)cc1	-71.3
Cc1ccc(C)c(-c2ccc(=O)n(Cc3cccc(Br)c3)n2)c1	10.7
CC(C)=CCOc1ccc2c(C)c(CC(=O)N3C[C@H]4C[C@@H](C3)c3cccc(=O)n3C4)c(=O)oc2c1C	-57.3
CSc1sc(C(=O)N(C)C)cc1S(=O)(=O)C(C)C	1.94
Cc1nnc(SCC(=O)Nc2ccc([N+](=O)[O-])cc2)n1CC1CCCO1 (stereo not drawn)	-55.5
O=C(C1CCOCC1)N1CCCC(N2CCN(c3cccc(C(F)(F)F)c3)CC2)C1 (stereo not drawn)	-12.9
COc1ccc(Cl)cc1NC(=O)CCCNC(=O)c1ccc(Cl)cc1	-4.84
Cc1ccc(-n2c(C)cc(C(=O)NS(=O)(=O)c3ccc(C)cc3)c2C)cc1	-30.8
O=C(c1cc(-c2ccncc2)nc2ccc(Br)cc12)N1CCN(Cc2ccc3c(c2)OCO3)CC1	-56.5
CCN1CCN(c2nc(-c3cccs3)nc3ccccc23)CC1	-70.8
CCc1nnc(NC(=O)CN2CCN(Cc3cccc(OC)c3)CC2)s1	-19
COc1ccc(N(CC(=O)Nc2ccccc2C(=O)N2CCCC2)S(=O)(=O)c2ccccc2)cc1	-51.8
CCOC(=O)C1(C)NC(c2ccco2)C2C(=O)N(C)C(=O)C21 (stereo not drawn)	13.6
Cc1cc(NC(=O)COc2cccc(Oc3ccccc3)c2)no1	13.5
COc1ccc(-n2cc(CN3CCCC3)c(-c3cccc(F)c3)n2)cc1	-57
CCN(CC)CCn1c(=S)[nH]c2ccccc2c1=O	-25.6
O=C(CCCNS(=O)(=O)c1cccc2nsnc12)NCc1ccc(Cl)cc1	-37.9
Cc1ccc(NC(=O)COC(=O)C2CC3C=CC2C3)cc1S(=O)(=O)N1CCCCC1 (stereo not drawn)	-7.32
O=S(=O)(c1cccs1)N1CCN(Cc2ccccc2)CC1	-14
Cc1[nH]n(-c2ccc([N+](=O)[O-])cc2)c(=O)c1C=NCCN1CCN(C(=O)c2ccc(Br)cc2)CC1	-76.6

SMILES	hERG current change (%, negative = inhibition) at 10uM [%]
O=C(c1ccco1)N1CCN(C(c2ccccc2)c2nnnn2Cc2cccs2)CC1 (stereo not drawn)	-38.9
CCN1CCN(CCNC(=O)C2CCCN(Cc3nc(-c4cccc(Cl)c4)oc3C)C2)CC1 (stereo not drawn)	-6.73
CC(C)[C@H](NC(=O)[C@H]1N2C(=O)c3ccccc3C2SC1(C)C)C(=O)NCc1ccco1 (stereo partly drawn)	2.21
CCOc1ccccc1CN1C2CCC1CC(c1ccc(C)cc1)C2 (stereo not drawn)	-60.9
COC(=O)c1ccccc1NC(=S)N(Cc1ccc2c(c1)OCO2)Cc1cc2cc(C)ccc2[nH]c1=O	0.949
COc1cccc(/C=C/C(=O)Nc2ccc3[nH]c(=O)[nH]c3c2)c1	7.9
CCN1CCCC1CN(Cc1cc2ccc(C)cc2[nH]c1=O)C(=S)Nc1ccc(OC)cc1OC (stereo not drawn)	-74.5
NC(=O)c1cc([N+](=O)[O-])ccc1NCc1ccc(N)cc1	10.5
CCn1c(=O)cc(SCC(=O)N2CCN(c3ccccc3OC)CC2)c2ccccc21	-52
Cc1nc(SCC(=O)c2ccc(F)cc2)c([N+](=O)[O-])[nH]1	27.3
COc1cccc(NC(=O)CN2CCN(CC(=O)Nc3ccccc3Cl)CC2)c1	-61
Cc1ccc(C)c(OCC(O)CN2CCC(CN3C(=O)c4cccc5cccc(c45)C3=O)CC2)c1.Cl (stereo not drawn)	-68.2
C[C@H]1CN(Cc2ccccc2)C(=O)[C@@H]1CC(=O)NCc1ccccc1	1.31
CN1CCN(Cc2ccc(-c3ccc(Cl)cc3)o2)CC1	-31.7
CC1=C(C(=O)Nc2ccccc2)C(c2ccco2)C(C#N)=C(SCC(N)=O)N1 (stereo not drawn)	-3.31
O=C(NC(=S)Nc1ccc2ncccc2c1)c1ccccc1	2.36
CC(C)C1NC(=S)N(Cc2ccccc2)C1=O (stereo not drawn)	5.2
[2H]C([2H])(CCOS(N)(=O)=O)c1ccccc1	11.1
c1ccc(Cn2cc(CN3CCCCO3)c(-c3ccc4c(c3)OCO4)n2)cc1	-1.3
Cc1ccc(/C=N/Nc2cc(C)nc(N3CCOCC3)n2)cc1	17.5
O=C(CN1CCC(O)(c2ccc(F)cc2)CC1)NCc1ccc(F)cc1	-34.2
COc1cc(/C=C2\CCC(C3CCCC3)C2=O)cc(OC)c1OC (stereo not drawn)	9.98
CCOc1cc2c(cc1OCC)-n1cccc1C(c1ccc(F)cc1)NC2.Cl (stereo not drawn)	0.0384
COc1ccc(C2=Nn3c([n+](C)c4ccccc43)SC2)cc1.[Br-]	-44.2

SMILES	hERG current change (%, negative = inhibition) at 10uM [%]
O=c1c2cc(NC(=S)NC3CCN(Cc4ccccc4)CC3)ccc2nc2n1CCCCC2	-10.4
COc1ccc(NC(=O)c2nn(C34CC5CC(CC(C5)C3)C4)cc2[N+](=O)[O-])cc1	-0.0263
O=C(NCC1CCCO1)c1ccc2c(=O)n(CCc3ccccc3)c(=O)[nH]c2c1 (stereo not drawn)	7.98
O=C(NCc1ccc(Cl)cc1)C1=Cc2cc(Cl)ccc2OC1	-10.2
CC(C)Nc1nc(NC(C)(C)C)nc(Oc2ccc(=O)n(C)n2)n1	-15.3
Cc1ccccc1-c1cc2nc(C)c(Cl)c(=O)n2[nH]1	-8.26
CCc1ccc(-c2nc(CN3CCC(C(=O)NCc4ccccc4OC)CC3)c(C)o2)cc1	-68.4
COc1ccc(NS(=O)(=O)c2cccc(C(=O)NCC(c3ccc(OC)cc3)N3CCOCC3)c2)cc1 (stereo not drawn)	-26.1
O=C(CN1C(=O)/C(=C/c2ccccc2)SC1=S)Nc1ncc(Cc2ccccc2)s1	7.31
O=C(CCc1ccccc1Cl)NC1CCCN(c2ccc(C(F)(F)F)cn2)C1 (stereo not drawn)	13.4
O=C1NC(=NCc2ccccc2)S/C1=C\c1ccccc1	23.8
CC(C)(C)c1ccc(C(=O)N2CCC(C(=O)NC3CCCCCC3)CC2)cc1	-40
Cc1ccc(-c2nnc(CCC(=O)NCC3C4CC5CC(C4)CC3C5)o2)s1 (stereo not drawn)	-6.1
Cc1c(CCOC(=O)C23CC4(C)CC(C)(CC(C)(C4)C2)C3)sc[n+]1CC(=O)c1ccccc1.[Br-]	-19.5
CCCN1CCC(=O)N([C@H](CN=[N+]=[N-])CC(C)C)CC1	3.11
CCC1CCCCN1C(=O)CSc1nnc(CNC(=O)c2c(F)cccc2Cl)o1 (stereo not drawn)	10.7
CC(CNC(=O)c1ccc(OC2CCN(Cc3ccccn3)CC2)cc1)c1ccccc1 (stereo not drawn)	-76.5
O=C(NC1CCCCC1)c1ccc2c(=O)n(CC3CCCO3)c(=O)[nH]c2c1 (stereo not drawn)	5.86
CC(=O)N1c2ccccc2C(C)(C)C2CCC(C)CC21 (stereo not drawn)	-8.9
COc1ccc(-n2c(C)c(C)c3c(NCCCO)ncnc32)cc1	-14.3
O=[N+]([O-])C(C1CCS(=O)(=O)C1)C1CCS(=O)(=O)C1 (stereo not drawn)	11.9
O=C(O)c1ccc(S(=O)(=O)N2CCC3(CC2)CC(=O)c2ccccc2O3)cc1	11.5
Cc1cc(C)n2nc(C(=O)N/N=C/c3ccccc3C)nc2n1	4.85
O=C(Nc1ccccc1Oc1ccccc1)C1CC1	12.2

SMILES	hERG current change (%, negative = inhibition) at 10uM [%]
Cc1ccc(NC(=O)CCN2CCCCC2)cc1.Cl	-0.243
O=S1(=O)CCN(Cc2ccccc2Cl)CC1	-11.1
CC(C)c1ccc(NC(=O)C2CCC(CNC(=O)[C@@H]3Cc4ccccc4CN3)CC2)cc1 (stereo partly drawn)	9.65
CC(C)c1ccc(C2NC(=O)NC3=C2CCc2ccccc23)cc1 (stereo not drawn)	-33.5
COCC(=O)Nc1cc(C(=O)Nc2ccccc2C)ccc1Cl	-3.92
CCOC(=O)N1CCC(N2CCCC(CO)(Cc3cccc(Cl)c3)C2)CC1 (stereo not drawn)	-49
N#Cc1nc(-c2ccccc2Cl)oc1NCc1ccco1	-8.28
CCS(=O)(=O)N1CCN(c2ccnc3cc(Cl)ccc23)CC1	-73.2
CC(C)(C)c1cc(CCC(=O)Nc2ccncc2)cc(C(C)(C)C)c1O	-16.6
COc1ccc(C2CC(c3ccccc3)=NN2C(=O)CCC(=O)O)cc1 (stereo not drawn)	8.77
Cc1cc(=O)oc2cc(OCC(=O)NC3CCCCC3)ccc12	-60.7
Cc1ccccc1NS(=O)(=O)c1cc(C(=O)NCc2ccco2)ccc1C	-20.3
CCN1CCN(C(c2cccnc2)c2c(NC(=O)c3ccco3)sc(C)c2C)CC1 (stereo not drawn)	-58.4
COc1ccc(N2CC(C(=O)Nc3c(C(N)=O)oc4ccccc34)CC2=O)cc1 (stereo not drawn)	-15
COc1ccc(Nc2nc(N)c(C(=O)c3ccc(F)cc3)s2)cc1	25.9
CCC(C)NC(=O)C1CCC(CNS(=O)(=O)c2ccc3c(c2)N(C(C)=O)CCO3)CC1 (stereo not drawn)	6.84
O=C(NCc1ccccc1)c1cc(-c2ccncc2)nc2ccccc12	-34
O=C1CCCC2=C1C(Cc1ccccc1)C1=C(CCCC1=O)O2	-3.32
CC(C)(C)OC(=O)N/N=C/c1cn(-c2ccccc2)nc1-c1cccnc1	-49.3
COc1ccc(C(=O)O)cc1S(=O)(=O)Nc1cccc(C)c1	-18.9
O=C(CCCCCNC(=S)Nc1ccc(Cl)cc1)C[N+](=O)[O-]	12.9
